Screens as filed in PubChem.
SARS 3CLpro inh = SARS-CoV 3CLpro protease inhibition. inhibition, % at 6 µM. actives 0.14% (n = 290,000). recombinant SARS-CoV 3CLpro, quenched FRET peptide cleavage. AID 1706; in the data active = inhibition above about 12%
PrPC TRFRET = inhibitors of human cell surface prion protein PrPC | actives 0.43% (n = 370,000) | P04156 | inhibition, % at 13.8 µM | TR-FRET read-out; in the data active = inhibition above about 24%; note: 0% = median of the test wells and 100% = reference compound wells
GDH-TPI counter-1 = counter-screen for M. tuberculosis FBA inhibitors: GDH-TPI coupled enzymes; GDH-TPI coupled enzyme counterscreen, NADH absorbance; inhibition, % at 4.8 µM; actives 1.2% (n = 360,000); in the data active = inhibition above about 30%;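 note: 0% = DMSO wells and 100% = wells lacking the enzyme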
Mtb FBA inh = Mtb fructose-bisphosphate aldolase inhibition; inhibition, % at 1 µM; AID 588726; purified M. tuberculosis FBA, fluorescence read-out; P9WQA3; actives 2.3% (n = 360,000);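 note: 0% = vehicle and 100% = reference inhibitor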
Target sequence (P9WQA3 whole entry, looked up): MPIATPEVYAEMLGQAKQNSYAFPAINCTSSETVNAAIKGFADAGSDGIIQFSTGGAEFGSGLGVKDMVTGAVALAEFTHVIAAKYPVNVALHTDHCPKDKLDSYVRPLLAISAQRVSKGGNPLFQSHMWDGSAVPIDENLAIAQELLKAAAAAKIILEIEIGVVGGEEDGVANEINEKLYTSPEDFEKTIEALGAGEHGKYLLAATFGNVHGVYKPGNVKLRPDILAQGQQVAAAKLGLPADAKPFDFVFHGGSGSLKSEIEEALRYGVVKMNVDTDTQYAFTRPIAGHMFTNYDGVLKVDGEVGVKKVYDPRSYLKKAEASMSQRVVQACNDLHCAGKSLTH
BH1578 lux ind = inducers of Vibrio cholerae quorum light production without autoinducers. V. cholerae BH1578 lux reporter, luminescence, 6 h. activation, % at 18.7 µM. actives 0.16% (n = 350,000). AID 588436; in the data active = activation mostly above about 9.7%, no sharp cut-off
Mtb FBA confirm = Mtb FBA inhibition, confirmed. actives 78% (n = 5,600). purified M. tuberculosis FBA, fluorescence read-out. shares compounds with Mtb FBA inh. inhibition, % at 1 µM. AID 651616;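 note: 0% = vehicle wells and 100% = reference inhibitor wells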
GDH-TPI counter-2 = inhibits GDH-TPI coupling enzymes, flagging Mtb FBA hits. inhibition, % at 1 µM. GDH-TPI coupled enzyme counterscreen, fluorescence. shares compounds with Mtb FBA inh. actives 81% (n = 5,600); in the data active = inhibition above about 10%
Numbers without * were called inactive; i = inactive; nt = not tested or not shown; + = active, no number. Sampled rows, rich in hits. Any-hit rate of the full collection: about 3.9%. Cut-off read from the data, not from the text of the source, unless noted: active = inhibition above about 27%; inactive = the rest.

SMILES	SARS 3CLpro inh	PrPC TRFRET	GDH-TPI counter-1	Mtb FBA inh	BH1578 lux ind	Mtb FBA confirm	GDH-TPI counter-2
Cc1cc(=O)oc2cc(OCC(=O)OCC(=O)N3CCC(C)CC3)ccc12	0.5	-4.5	9.8	42.1*	i	182.2*	130.7*
Cc1ccc(S(=O)(=O)Oc2ccc(C3C4=C(CCCC4=O)N(CCC(=O)O)C4=C3C(=O)CCC4)cc2Cl)cc1	0.4	-8.6	-1.4	109.8*	-0.3	-2.3	-6.7
COCC(C)NC(=O)c1ccccc1OC(C)=O (centres undefined)	-1.0	-2.6	9.9	34.8*	i	42.2*	37.5*
COC(=O)N/N=C/c1ccccc1OCc1ccccc1	3.9	6.7	4.6	0.6	-0.3	nt	nt
O=C(NCc1cccnc1)/C(=C/c1ccc(Cl)cc1)NC(=O)c1ccccc1	0.0	-6.9	-9.0	-4.6	0.1	nt	nt
Nc1ccn([C@@H]2O[C@H](C(=O)N[C@H]3c4ccccc4C[C@H]3O)[C@@H](O)[C@H]2O)c(=O)n1	nt	0.8	nt	0.8	nt	nt	nt
O=[N+]([O-])c1cccc(NNS(=O)(=O)c2ccccc2F)c1	-0.2	0.5	6.2	-1.2	-5.6	nt	nt
COc1ccccc1C(CNC(=O)c1ccc(C)c(S(=O)(=O)N2CCCCC2)c1)N1CCCC1 (centres undefined)	nt	-11.1	4.1	1.2	-1.2	nt	nt
Cc1cccc(N/N=C/c2c(O)[nH]c(=S)[nH]c2=O)c1	nt	5.0	5.3	0.4	i	nt	nt
Cc1cc(=O)oc2cc(OCC(=O)N3CCN(C(=O)c4ccco4)CC3)ccc12	-3.9	0.8	-0.9	27.5*	i	78.5*	67.9*
COc1ccc(CNC(=O)COc2ccc(S(=O)(=O)N3CCOCC3)cc2C)cc1	-2.6	5.8	-9.1	-0.6	-0.4	nt	nt
O=C(Nc1cccc(C(=O)O)c1)/C(=C\c1ccccc1)NC(=O)c1ccccc1	3.5	-2.2	0.9	-1.6	i	nt	nt
CC(=O)Nc1ccc(S(=O)(=O)N2CCCC2)cc1	-5.0	2.5	5.7	-0.8	-0.3	nt	nt
CCOCCCNC(=S)NCCCNc1nc2c(C)cc(C)cc2cc1C#N	-3.5	-7.9	6.0	38.1*	-1.7	+	147.4*
COCCn1c(=N)c(S(=O)(=O)c2ccc(F)cc2)cc2c(=O)n3ccccc3nc21	-2.9	-15.1	9.5	34.2*	-0.9	51.6*	40.8*
COC(=O)c1sc2ncccc2c1OCc1cccc(Cl)c1	-4.5	-2.7	1.6	5.7	-0.3	nt	nt
Cc1ccc(-c2nn(-c3ccccc3)cc2CO)o1	-1.8	1.4	8.6	32.6*	0.5	75.9*	53.8*
CCCn1nc2cc(C(=O)NCC34CC5CC(CC(C5)C3)C4)ccc2c1OCC	6.9	11.2	8.8	28.7*	i	4.2	-3.3
CC1(C)Nc2ccccc2C(=O)N1NS(=O)(=O)c1ccccc1	0.6	6.7	4.2	28.7*	-0.2	-1.2	-3.5
Cn1c(=O)c2cc(NC(=S)NCc3ccccc3F)ccc2n1C	nt	-0.8	8.2	57.1*	-0.4	17.8	11.8*
O=C(COc1ccc([N+](=O)[O-])cc1)NCc1ccncc1	4.8	-5.7	5.7	-1.1	-0.2	nt	nt
N#Cc1c(F)cccc1N1CCC(C#N)CC1	1.8	7.6	5.7	30.9*	i	154.1*	114.9*
COc1ccc(-c2c(-c3cc(OC)cc(OC)c3)n(C)c3ccc(-c4cnc(OC)nc4)cc23)cc1	nt	1.8	13.2	7.7	-0.8	nt	nt
O=C(c1cccnc1)N1CCC(Oc2ccc(C(=O)N3CCCC(O)C3)cc2)CC1 (centres undefined)	-3.2	-6.5	2.8	27.9*	-0.1	57.6*	30.4*
Cc1cc(C)c(C)c(S(=O)(=O)N2CCC(C(=O)NNC(=O)c3ccccc3O)CC2)c1C	nt	4.0	4.5	38.8*	-1.5	133.3*	112.6*
SMILES	SARS 3CLpro inh	PrPC TRFRET	GDH-TPI counter-1	Mtb FBA inh	BH1578 lux ind	Mtb FBA confirm	GDH-TPI counter-2
CC(=O)C1(C(=O)N2CCOCC2)CC(c2ccccc2C(F)(F)F)=NO1 (centres undefined)	nt	-4.8	nt	nt	nt	nt	nt
CCCNC(=S)Nc1cc2oc3ccccc3c2cc1OC	7.5	1.8	12.5	4.0	-1.6	nt	nt
Cc1cc(C)nc(SCC(=O)c2ccc(O)c(O)c2)n1	-4.0	1.3	7.4	4.8	0.3	nt	nt
COc1ccc(-c2cc(=O)c3cc(C)ccc3[nH]2)cc1	-3.6	4.8	9.5	15.4	-0.2	nt	nt
Nc1ccc2nc(-c3cccc(-c4nc5ccc(N)cc5[nH]4)c3)[nH]c2c1	-14.6	13.3	27.2	0.1	i	nt	nt
Cc1ccc(SC(C)c2nc(-c3ccccc3)no2)cc1 (centres undefined)	-3.0	5.8	11.9	-0.9	-0.6	nt	nt
CC(=O)n1c(-c2ccccc2)c(-c2ccccc2)n(C)c1=O	nt	5.2	-4.4	49.6*	-0.5	78.1*	50.3*
COc1ccc(CC(=O)Nc2ccc(N(C)C)c3ccccc23)cc1	-1.1	-13.5	2.6	33.6*	i	+	128.2*
COc1cccc(NC(=O)NC2CCCCN(Cc3ccccc3C)C2=O)c1 (centres undefined)	nt	13.7	nt	nt	nt	nt	nt
CC1(C(=O)Nc2cccnc2)Cc2c(-c3ccc4c(c3)OCO4)ccnc2O1 (centres undefined)	nt	-5.6	7.1	36.7*	-0.4	43.4*	29.9*
O=C(C1CCC1)N1CCc2cc(S(=O)(=O)N3CCN(c4ccccc4F)CC3)ccc21	nt	-8.5	nt	nt	nt	nt	nt
CN(C)CCCNC(=O)C[C@H]1C[C@H](C(=O)N2CCOCC2)[C@@]2(C)c3[nH]c4cc(-c5ccco5)ccc4c3CCN2C1=O	nt	5.5	12.5	33.1*	-0.5	135.4*	109.7*
Cc1cccc2c1-c1sc(C(=O)N3CCc4ccccc4C3)cc1CO2	0.7	-8.1	-1.4	41.1*	-0.1	59.1*	40.9*
CCc1cc2c(CN3CCN(Cc4ccccc4)CC3)cc(=O)oc2cc1O	-2.2	-0.5	7.3	96.7*	-1.5	113.3*	92.6*
CCCCN1CCN(C2=NC(=O)N(c3ccc(Br)cc3)C(=O)C2)CC1	nt	0.1	nt	nt	nt	nt	nt
Cc1c(O)ccc2c(CN3CCN(Cc4ccccc4)CC3)cc(=O)oc12	-2.4	-6.5	4.0	35.9*	-1.2	+	+
O=C(/C=C/c1cccs1)NC(=S)NNC(=O)c1ccccc1O	1.1	-6.4	24.9	27.9*	-0.4	-0.8	3.1
Cc1ccc(CS(=O)(=O)CC(C)(O)c2ccc(Cl)cc2)cc1 (centres undefined)	1.4	-0.6	3.6	3.4	-1.1	nt	nt
O=C(NC1CCCC1)c1ccc2c(c1)N(Cc1ccc(F)cc1)CCS2	-4.2	-2.6	5.0	71.7*	-0.4	0.7	1.6
CN(C)CCNC(=O)c1ccc2c(c1)N(Cc1ccc(F)cc1)CCS2	2.3	-7.9	-1.0	86.7*	-1.4	-5.9	-5.2
Cc1cccc(CNC(=O)c2ccccc2N)c1	-1.9	-3.7	-9.8	57.8*	-0.3	137.3*	102.3*
CC(C)n1nc(C(=O)Oc2ccc(Cl)cc2)c2ccccc2c1=O	2.7	-3.6	7.3	1.6	-0.2	nt	nt
Cc1[nH]n2c(=O)c3c(nc2c1-c1cccc2ccccc12)CCC3	-7.9	-1.8	7.7	50.8*	i	132.2*	96.2*
Cc1cc(C)n2nc(C(=O)Nc3cccc(S(=O)(=O)N(C)c4ccccc4)c3)nc2n1	-0.3	-3.5	-5.2	4.7	0.7	nt	nt
CC(=O)N1CCN(c2cc3c(cc2F)c(=O)c(C(=O)O)cn3C2CC2)CC1	1.0	0.6	0.6	30.2*	i	186.8*	139.6*
